From PubChem BioAssay
CatG inh: human cathepsin G inhibitors, primary screen, biochemical, pooled compound mixtures, AMC fluorescence; P08311; purified enzyme, AMC-tetrapeptide fluorescence; inhibition, % at 5 µM (by protocol); 62,000 tested, 0.2% active;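 active means inhibition above 20% in each of the two mixture wells holding the compound; inactive means inhibition of 20% or less in either well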;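 further: 0% = enzyme control without mixture and 100% = blank lacking enzyme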
PLAP act: PLAP enzyme activators, biochemical, luminescence, HTS; Alkaline phosphatase, placental type (Homo sapiens), P05187; purified PLAP enzyme, luminescent substrate read-out; stronger effect = higher value; activation fold at 20 µM; 96,000 tested, 1.2% active; AID 696, 2007; in the data active means activation fold above about 2
FXIIa mix inh: human factor XIIa inhibitors, primary screen, biochemical, pooled compound mixtures, fluorogenic substrate; purified FXIIa; Coagulation factor XII (Homo sapiens), P00748; inhibition, % at 5 µM; 62,000 tested, 0.2% active;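 further: 0% = enzyme without compound and 100% = no enzyme blank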
HePTP inh: inhibitors of human HePTP phosphatase, primary screen, biochemical, absorbance, leukemia target; inhibition, % at 20 µM; Tyrosine-protein phosphatase non-receptor type 7 (Homo sapiens), P35236; AID 521, 2006; 110,000 tested, 0.64% active; recombinant HePTP phosphatase activity, OD absorbance; in the data active means inhibition above about 50%;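 further: plate controls were vehicle for no effect and reference inhibitor for full effect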
C1s block: complement C1s protease inhibitors, primary screen, biochemical, 10-compound mixtures; Complement C1s subcomponent (Homo sapiens), P09871; purified C1s, fluorogenic AMC substrate, pooled mixtures; mean inhibition % of two 10-compound mixtures (stronger effect = higher value), % at 5 µM (by protocol); 62,000 tested, 0.16% active;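 active means inhibition above 20% in each of the two 10-compound mixture wells holding the compound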;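 further: 0% = enzyme wells lacking compound mixture and 100% = no-enzyme blank wells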
Target sequence (P09871 16-437 limits assumed): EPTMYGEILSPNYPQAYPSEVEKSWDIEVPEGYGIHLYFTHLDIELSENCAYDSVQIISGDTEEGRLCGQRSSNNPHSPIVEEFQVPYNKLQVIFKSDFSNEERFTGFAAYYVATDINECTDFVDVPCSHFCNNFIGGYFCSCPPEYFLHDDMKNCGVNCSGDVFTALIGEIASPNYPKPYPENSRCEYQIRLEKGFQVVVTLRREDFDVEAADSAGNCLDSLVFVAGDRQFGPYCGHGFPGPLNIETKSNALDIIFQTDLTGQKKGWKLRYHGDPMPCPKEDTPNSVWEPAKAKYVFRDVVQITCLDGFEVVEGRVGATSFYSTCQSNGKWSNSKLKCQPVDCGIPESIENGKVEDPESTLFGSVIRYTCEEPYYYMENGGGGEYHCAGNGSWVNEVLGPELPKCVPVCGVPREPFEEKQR
Target sequence (P09871 438-688 limits assumed): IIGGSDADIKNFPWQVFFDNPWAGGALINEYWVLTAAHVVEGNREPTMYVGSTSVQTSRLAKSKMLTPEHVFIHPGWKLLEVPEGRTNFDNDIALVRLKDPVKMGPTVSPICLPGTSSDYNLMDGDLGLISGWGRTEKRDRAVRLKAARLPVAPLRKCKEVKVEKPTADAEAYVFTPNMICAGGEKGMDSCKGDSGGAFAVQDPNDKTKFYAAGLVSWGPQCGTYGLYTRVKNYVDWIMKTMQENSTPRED
FXIa mix inh: FXIa protease inhibitors in compound pools, primary screen, biochemical, 10-compound mixtures | AID 680, 2007 | purified FXIa, fluorogenic substrate, pooled mixtures | 62,000 tested, 0.19% active | inhibition, % at 5 µM | Coagulation factor XI (Homo sapiens), P03951;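 further: each value is inhibition by a whole ten-compound pool holding the compound; 0% = enzyme with no mixture and 100% = wells lacking enzyme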
Starred values were filed as active, the others as inactive; . = no result given. The list is not random: actives were taken first. Their share in the collection is about 1.4%. Unless noted, no stated cut-off is given here; in the data, active means inhibition above about 20% (passing the limit was not always enough); inactive means the rest.

SMILES	CatG inh	PLAP act	FXIIa mix inh	HePTP inh	C1s block	FXIa mix inh
O=C(NCCCCNc1ccc(C(F)(F)F)cc1[N+](=O)[O-])c1ccc(Cl)cc1	.	.	.	-12.2	.	.
O=C1CC(N(Cc2ccc3c(c2)OCO3)C(=S)Nc2ccccc2)C(=O)N1c1ccc(Cl)cc1 (centres undefined)	.	.	.	-9.9	.	.
Nc1sc2c(c1C(=O)NC1CCS(=O)(=O)C1)CCC2 (centres undefined)	-2.4	2.3*	-1.0	-4.6	-6.1	4.8
COc1ccc(NC(=O)C(C)Sc2ccc(Cl)cc2)cc1 (centres undefined)	.	.	.	-2.7	.	.
O=C(O)C1CCCCC1C(=O)Nc1nc2ccccc2s1 (centres undefined)	.	.	.	3.6	.	.
CCOc1ccc2nc(SCc3ccccn3)sc2c1	.	.	.	79.4*	.	.
CN(C)c1ncnc2c1NC1=C(S2)C(=NCCCC(=O)O)CC(C)(C)C1	.	2*	.	.	.	.
C=CCNC(=O)C(=O)NCc1cccnc1	.	.	.	-16.6	.	.
O=C(/C=C/c1ccco1)NCCCCNC(=O)/C=C/c1ccco1	.	.	.	103.2*	.	.
O=c1cc(Nc2ccc(Br)cc2)c2ccccc2n1-c1ccccc1	.	.	.	10.8	.	.
COc1cc(C(c2c(C)[nH][nH]c2=O)c2c(C)[nH][nH]c2=O)ccc1OS(=O)(=O)c1ccc(C)cc1	.	2.9*	.	.	.	.
C=C(C)c1cccc(C(C)(C)NC(=O)NCCCN2CCCC2=O)c1	-2.4	2.3*	-24.3	15.1	-14.3	0.2
CC(C(=O)Nc1nc2ccccc2[nH]1)N1C(=O)C2CC=CCC2C1=O (centres undefined)	-2.7	2*	10.1	-0.8	-7.6	-3.6
Nc1[nH]nc2nc(N3CCCC3)nc(-c3ccccc3)c12	11.0	2*	2.7	3.7	9.1	4.4
COc1ncnc2c1NC1=C(S2)C(=NCCC(=O)O)CC(C)(C)C1	.	1.1	.	.	.	.
Cc1ccc(S(=O)(=O)/N=C2/C=C(N3CCOCC3)C(=O)c3ccccc32)cc1	.	.	.	-18.0	.	.
O=C(/C=C/c1ccco1)Nc1ccc(O)cc1C(=O)O	.	.	.	98.0*	.	.
O=C(NC1CCCCCC1)c1cc(-c2ccco2)nc2ccccc12	.	.	.	97.9*	.	.
Cc1c(C(=O)O)cccc1-n1c(C)ccc1C	.	.	.	103.9*	.	.
Cc1cc(NC(=O)c2ccc(C(=O)Nc3cc(C)c(O)c(C)c3)cc2)cc(C)c1O	.	.	.	7.4	.	.
COc1ccc(C(=O)Sc2ccc(C)cc2)cc1OC	.	1	.	.	.	.
Cn1c(/C(C#N)=C(\O)CN2CCN(Cc3ccccc3)CC2)nc2ccccc21	8.0	2.5*	2.2	7.0	7.5	6.3
O=C(c1ccccn1)N1CCN(c2ccc(C(F)(F)F)cn2)CC1	-5.0	.	-0.8	-8.2	-7.4	6.2
Cc1ccc(C)n1-c1ccccc1C(=O)O	.	.	.	104.3*	.	.
O=c1c(Oc2ccccc2Br)coc2cc(O)ccc12	.	.	.	6.8	.	.
SMILES	CatG inh	PLAP act	FXIIa mix inh	HePTP inh	C1s block	FXIa mix inh
O=C1NC(=O)N(c2ccc(Cl)cc2)C(=O)/C1=C/c1cccc(F)c1	.	.	.	-6.6	.	.
Cc1cc(C)c2c(n1)nn1c(NCCCn3ccnc3)cc(C)nc21	-7.6	2.5*	-2.0	-55.3	-42.5	-0.9
O=C(/C=C/c1ccco1)Nc1ccc(Cl)cc1C(=O)O	.	.	.	101.5*	.	.
c1ccc2c(Oc3ncnc4sc5c(c34)CCCC5)cccc2c1	.	.	.	-23.8	.	.
C=C(C)c1cccc(C(C)(C)NC(=O)N2CCOCC2)c1	10.0	1.1	0.8	7.6	14.2	7.7
O=C1CC(N2CCN(c3ccccc3F)CC2)C(=O)N1c1ccccc1 (centres undefined)	.	.	.	-1.1	.	.
C[C@@H](C(=O)NCc1ccccc1)N1C(=O)C2CC=CCC2C1=O (some centres undefined)	.	1.4	.	.	.	.
CCOC(=O)C1=C(C)N(c2ccc(OC)cc2)C(=O)/C1=C\c1ccc(C(=O)O)cc1	.	.	.	8.8	.	.
Cc1ccccc1-c1nc(CN2CCC(C(=O)NCc3cccs3)CC2)c(C)o1	.	2.6*	.	.	.	.
O=C(O)c1ccc2c(c1)C(=O)N(c1ccc(-c3nc4ccccc4c(=O)o3)cc1)C2=O	.	.	.	14.8	.	.
COc1ccc(CCNC(=O)C2CCN(Cc3nc(-c4ccccc4F)oc3C)CC2)cc1OC	2.5	1.7	-1.9	7.6	3.0	5.3
CCOC(=O)c1ccc(NC(=S)NC(=O)c2ccc(Cl)cc2)cc1	.	.	.	-10.2	.	.
